Common to all, as to settings: concentration: 1 μM, replicates: in singlicate; n = 1
The subject of test [1] is TLK2.
Test [2] deals with TNIK.
Test [3] relates to TNK1.
Test [4] has as its system TNK2.
Test [5] relates to TNNI3K.
Test [6] relates to T1, TRKA.
T1 construct: gene NTRK1

In test [7] the test system is TRKB.
Test [8] deals with T2, TRKC.
T2 construct: gene NTRK3

In test [9] the test system is TRPM6.
Test [10] relates to TSSK1B.
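Also: KINOMEscan kinase panel screen.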

`O=C(Nc1cccc(-c2nn3ncccc3c2-c2ccnc(Nc3cccc(C(F)(F)F)c3)n2)c1)c1c(F)cccc1F` [GSK299495]: the “%Inh” value in test [1] is on record as 0%; in test [2], 14%; in [3], 90.5%; in [4] it was 49%; in [5] it was 8%; in test [6], 0%. Further, the “%Inh” value in [7] amounted to 39%; in [8], 20%; in test [9] it was 33%; in [10], 5%.

Turning to `O=C(NCCNc1ccnc(Nc2ccc(F)cc2)n1)Nc1ccccc1F` [GSK1379880], the “%Inh” value in test [1] is 0%; in [2] it was 0%; in test [3], 0%; in test [4], 8%; in test [5] it was 5%; in test [6], 0%. Further, the “%Inh” value in [7] turned out to be 18%; in test [8], 13%; in test [9], 24%; in [10], 0%.

On to `Cc1cccc(-c2nc(Nc3ccc4ncsc4c3)c3ccccc3n2)n1` [GW867588], for which the “%Inh” value in test [1] is 0%; in test [2] it was 15%; in test [3] it was 39%; in [4] it was 0%; in test [5], 1%; in test [6] it was 14%. Moreover, the “%Inh” value in [7], in test [8], in test [9] and in test [10] was 0% in each case.

Take `COc1cc2c(cc1OCCN1CCN(C)CC1)ncc1c3ccc(C#N)cc3[nH]c21`: the “%Inh” value in test [1] is 0%; in test [2], 91%; in [3], 8%; in test [4], 0%; in test [5], 2%; in test [6], 99.8%. Besides, the “%Inh” value in [7] was 97.2%; in test [8] it was 83%; in test [9], 0%; in [10], 34%.

In the case of `COc1ccc(CNC(=O)NC2CCN(c3ccnc(Nc4ccc(OC)cc4)n3)C2)cc1` (stereo not shown) [GSK1379727], the “%Inh” value in test [1] was found to be 0%; in test [2], 0%; in test [3], 0%; in test [4], 12%; in [5], 0%; in [6] it was 0%. The “%Inh” value in [7] came to 0%; in test [8], 47%; in [9] it was 0%; in test [10], 13%.

Take `CC(C)Oc1ccc2c(-c3ccnc(Nc4ccc(N5CCN(C)CC5)cc4)n3)cnn2n1` [GW696155]: the “%Inh” value in test [1] is 95.1%; in [2], 32%; in [3] it was 60%; in test [4], 46%; in test [5] it was 9%; in test [6], 54%. The “%Inh” value was 39% in [7], 42% in [8], 43% in test [9] and 79% in test [10].

On to `Fc1ccc(-c2ncn(CCCN3CCOCC3)c2-c2cccnc2)cc1` [SB-211743], for which the “%Inh” value in [1] stood at 0%; in test [2], 13%; in test [3], 14%; in test [4], 0%; in test [5] it was 0%; in test [6], 0%. Further, the “%Inh” value in [7] stood at 0%; in test [8] it was 0%; in test [9], 3%; in test [10], 0%.

Take `COc1cc2ncn(-c3cc(OCc4sccc4Cl)c(C(N)=O)s3)c2cc1OC` [GSK448459]: the “%Inh” value in test [1] was found to be 0%; in test [2], 74%; in test [3], 0%; in test [4] it was 24%; in test [5], 0%; in test [6], 47%. Also, the “%Inh” value in test [7] amounted to 25%; in [8], 14%; in test [9], 0%; in test [10] it was 1%.

Regarding `NS(=O)(=O)CCc1cccc(Nc2nccc(-c3c(-c4cccc(NC(=O)c5c(F)cccc5F)c4)nn4ccccc34)n2)c1` [GSK336735], the “%Inh” value in [1] was 2%; in [2] it was 85%; in test [3], 100%; in test [4], 89%; in test [5], 48%; in [6], 0%. Also, the “%Inh” value is on record as 19% in [7], 11% in test [8], 56% in [9] and 28% in [10].

Consider `N#Cc1c(N2CCOCC2)sc(-c2ccn[nH]2)c1-c1ccc(Cl)cc1`, for which the “%Inh” value in [1] is given as 0%; in test [2], 0%; in test [3], 0%; in test [4], 0%; in test [5], 0%; in [6], 12%. Also, the “%Inh” value is reported as 6% in test [7], 8% in [8], 0% in [9] and 0% in [10].

As to `CNc1ncnc2[nH]ncc12` [SKF-18355], the “%Inh” value in test [1] stood at 0%; in test [2] it was 17%; in test [3], 0%; in [4] it was 0%; in test [5] it was 0%; in [6], 0%. Also, the “%Inh” value in [7] was 0%; in [8], 0%; in [9] it was 23%; in test [10] it was 0%.

As for `Cn1ccc2ncnc(Oc3ccc(NC(=O)Nc4ccncc4)c(Cl)c3)c21`, the “%Inh” value in test [1], in [2], in test [3], in test [4], in [5] and in [6] was 0% in each case. In addition, the “%Inh” value in test [7], in test [8], in [9] and in test [10] was 0% in each case.

On to `Cl.Nc1ncnc2occ(-c3ccc(NC(=O)Nc4cc(C(F)(F)F)ccc4F)cc3)c12` [SB-707548], for which the “%Inh” value turned out to be 4% in test [1]; 67% in test [2]; 46% in test [3]; 20% in [4]; 90.8% in test [5]; 100% in test [6]. The “%Inh” value in test [7] amounted to 94.1%; in [8], 100%; in test [9], 0%; in [10], 0%.

With `COc1cc(Nc2nccc(N3CCC(NC(=O)c4cccc(NC(C)=O)c4)C3)n2)cc(OC)c1OC` (stereo not shown) [GSK1379754], the “%Inh” value came to 0% in test [1]; 0% in [2]; 0% in test [3]; 16% in test [4]; 0% in test [5]; 69% in [6]. For the same compound, the “%Inh” value in test [7] was 0%; in test [8], 22%; in [9] it was 22%; in test [10], 18%.

As to `NCC(NC(=O)c1cc(-c2cn[nH]c2)c(-c2ccnc3[nH]ccc23)s1)c1ccccc1.O=C(O)C(F)(F)F.O=C(O)C(F)(F)F` (stereo not shown) [GSK1325775], the “%Inh” value in [1] is reported as 14%; in test [2] it was 39%; in test [3], 0%; in test [4], 0%; in [5], 0%; in test [6], 76%. Moreover, the “%Inh” value in test [7] is 57%; in [8], 57%; in [9] it was 45%; in test [10] it was 33%.

`Cc1cccc(Cn2ccn3c(=O)cc(N4CCOCC4)nc23)c1` [GSK2297542]: the “%Inh” value was 5% in [1]; 0% in test [2]; 0% in test [3]; 23% in test [4]; 2% in test [5]; 0% in test [6]. Further, the “%Inh” value in test [7] amounted to 0%; in [8], 12%; in [9] it was 33%; in test [10], 0%.

Source of the values: paper PMC5540273 (PLoS ONE, 2017).
